Our source for the inhibition values is PubChem BioAssay AID488896 (Broad Institute, 2010).

In all, about 320,000 compounds went through this assay and about 3,100 (0.97%) were called active. This excerpt belongs to a sample that is enriched for actives. A number with no mark means an inactive call.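 How the source made its calls: active means mean replicate inhibition of at least 70% and a set share of replicates each scoring 70 or more; inconclusive means meets just one of the two criteria; inactive means fails both criteria.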

Broadly, the inhibition is the change of the read-out against control, counted positive when it falls.

For the assay, the target named is Scavenger receptor class B member 1 (Mus musculus) (UniProt Q61009). The assay can be described thus: inhibitors of SR-BI mediated HDL lipid uptake, primary screen, ldlA[mSR-BI] cells, fluorescence, single point (AID 488896).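 Further: 0% = median of neutral control wells and 100% = median of positive control wells.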 The settings on record: ldlA[mSR-BI] CHO cells, DiI-HDL uptake fluorescence, 3 h; at 12.5 µM; hits give high values.
Sequence of Scavenger receptor class B member 1 (Mus musculus) (Q61009 whole entry, looked up): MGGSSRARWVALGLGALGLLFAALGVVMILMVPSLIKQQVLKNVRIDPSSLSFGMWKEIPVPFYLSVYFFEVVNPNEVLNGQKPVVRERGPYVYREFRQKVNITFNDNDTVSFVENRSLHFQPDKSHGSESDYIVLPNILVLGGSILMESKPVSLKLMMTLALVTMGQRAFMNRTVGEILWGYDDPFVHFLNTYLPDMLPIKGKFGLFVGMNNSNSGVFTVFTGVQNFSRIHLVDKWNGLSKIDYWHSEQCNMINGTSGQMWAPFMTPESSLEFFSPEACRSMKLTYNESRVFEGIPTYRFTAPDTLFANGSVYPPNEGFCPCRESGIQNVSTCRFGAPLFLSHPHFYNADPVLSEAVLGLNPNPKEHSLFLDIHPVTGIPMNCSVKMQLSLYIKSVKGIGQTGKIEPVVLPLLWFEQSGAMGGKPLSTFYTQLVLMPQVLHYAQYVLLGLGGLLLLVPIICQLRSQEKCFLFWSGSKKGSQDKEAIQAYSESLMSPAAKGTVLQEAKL
In the case of `CC(=O)OC1C2(CC3N4C(=O)C5(CO)SSC4(CC31O)C(=O)N5C)OC(C)C(C)(C)C2=O` (stereo not given), the inhibition is 106% (active). Next, `COC1C(O)C(C)OC(OC2CCC3(C=O)C(CCC4C3CCC3(C)C(C5=CC(=O)OC5)CCC43O)C2)C1O` (stereo not given): 0.038%; `CC(=O)Cc1ccc(OC(C)C)cc1`: -1.27%; `CCC(C)(O)C(=O)OC1C(=O)OC2CC3C(C)=CC(=O)C(O)C3(C)C3C4(O)OCC23C1C(C)C4O` (stereo not given): -10.3%. Regarding `O=C(c1ccccc1)C(O)(CN1CCCCC1)c1ccccc1` (stereo not given), the inhibition was -5.67%. Take `CCOP(=O)(OCC)C(NC(=O)c1ccc(OC)cc1)C(Cl)(Cl)Cl` (stereo not given): the inhibition is 6.36%. Turning to `CN(C)CC1Oc2ccccc2OC1(O)c1ccccc1` (stereo not given), the inhibition is 1.39%.

Consider `CC(=O)c1ccc(OC(NC(=O)Cc2ccccc2)C(Cl)(Cl)Cl)cc1` (stereo not given), for which the inhibition is 92.8% (active). Take `CC1=CC(=Cc2sc3ccccc3[n+]2C)C=C(C)O1`: the inhibition is -1%. With `CC12CCC(O)CC1CCC1C2CCC2(C)C(C(=O)CC(O)C(F)(F)F)CCC12` (stereo not given) the figure was 13.2%.
